Structures are written as SMILES. Out of some 340,000 compounds screened, about 2,300 (0.68%) were called active. Rule as the data show it: active = growth rescue above about 28% (passing the limit was not always enough); inconclusive = no clear call, values can overlap the other calls. The entries come from a sample that favours actives as a whole.

The nature of this assay: rescue of yeast from PfHsp40 toxicity, primary screen, S. cerevisiae, ATP luminescence (AID 504582).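 Also: yeast W303a lacking pdr1 and pdr3 grown in galactose medium; growth measured after three days at 30 °C.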 Particulars: S. cerevisiae expressing PfHsp40, growth rescue, at 12.5 µM, stronger effect = higher value.
`COc1ccc(NC(=O)/C(Cl)=C(/Cl)S(=O)Cc2ccc(C)cc2)cn1` (stereo not given): the growth rescue was 278% (active).
For `O=C(c1ccc(-c2ccccc2)cc1)C1CCCN(C(=O)c2cncs2)C1` (stereo not given), the growth rescue was 373% (active).
Take `CCN(/N=C/c1ccc(N(C)C)cc1)c1nc2ccccc2[nH]1`: the growth rescue is 0.687% (inactive).
As to `O=C(OCCN=C1NS(=O)(=O)c2ccccc21)c1cccc([N+](=O)[O-])c1`, the growth rescue was 0.884% (inactive).
Consider `COc1cc(C#Cc2ccc3cc(CCCO)oc(=O)c3c2)cc(OC)c1`, for which the growth rescue was 45.9% (active).
With `CCc1ccccc1N(CC(=O)N1CCN(c2ccccc2F)CC1)S(C)(=O)=O` the figure was 0.191% (inactive).
On to `CCOC(=O)C(C)Oc1cccc2c(=O)n(CC(=O)NCCc3ccc(OC)c(OC)c3)ccc12` (stereo not given), for which the growth rescue is 0.594% (inactive).
For `O=S(=O)(Cc1ccccc1)c1nc2ccccc2n1Cc1ccccn1`, the growth rescue is -1.91% (inactive).
As to `CN(C(=O)c1ccc(NC(=O)Cc2cccc(NC(=O)C3CCN(C(=O)c4ccccc4)CC3)c2)cc1)C1CC1`, the growth rescue was -0.0305% (inactive).
Turning to `Cc1cc(C)cc(N)c1`, the growth rescue was -0.449% (inactive).
The same measure for `CCOC(=O)c1sc(NC(=O)c2sc(C)nc2C)nc1C`: -1.17% (inactive); for `NS(=O)(=O)c1ccc(CNC(=S)NC(=O)c2ccco2)cc1`: 0.284% (inactive).
With `COc1ccc(OCC(O)CNCCNc2nccc(C(F)(F)F)n2)cc1` (stereo not given), the growth rescue was 62.4% (active).
The same measure for `CCCCn1nc(C(=O)Nc2cccc(C(=O)NC3CC3)c2)c2ccccc2c1=O`: 1.46% (inactive); for `CC(C)C[C@@H](N)c1nnc(SCC(=O)c2ccc(Cl)cc2)o1`: -0.522% (inactive); for `S=C(Nc1ccc(Br)cc1)NC1CCN(Cc2ccccc2)CC1`: 1.33% (inactive).
As to `COC(=O)c1c(C)c(C)nc(N)c1C#N`, the growth rescue is 0.0365% (inactive).
With `O=C(Nc1ccc2ccccc2c1)/C(=C/c1cccc(Br)c1)NC(=O)c1ccco1`, the growth rescue was 1.72% (inactive).
As for `COc1ccc(Oc2cn[nH]c2-c2ccc(OC)cc2O)cc1`, the growth rescue is 10.8% (inactive).
Take `COc1ccc(C(=O)Nc2sc(C)c(C)c2CN2CCOCC2)cc1`: the growth rescue is 0.992% (inactive).
Consider `CC(=O)N1N=C(c2ccncc2)OC1(Cc1ccccc1)Cc1ccccc1`, for which the growth rescue is -0.493% (inactive).
`O=C(NCc1ccco1)C1CCCN(S(=O)(=O)c2cnc[nH]2)C1` (stereo not given): the growth rescue was 0.411% (inactive).
Regarding `CC(C)(C)OC(=O)C[C@@H]1C/C=C\C[C@@H](CC(=O)N[C@H](CO)Cc2ccccc2)C(=O)NCCOC1=O`, the growth rescue is -0.196% (inactive).
As to `O=C(CN1CCCC1)Nc1sc2c(c1C(=O)Nc1ccccc1)CCCC2`, the growth rescue was 0.179% (inactive).
Regarding `Cc1nc(C(=O)N2CCCC(C(=O)c3ccc(Cl)cc3)C2)cs1` (stereo not given), the growth rescue is -0.97% (inactive).
The same measure for `COc1ccc2sc(-c3ccc(S(C)(=O)=O)cc3)c(C#Cc3cncn3C)c2c1`: -1.56% (inactive); for `CSc1ccc(/C=N/NC(=O)c2cccc(Cl)c2)cc1`: 40.3% (active); for `COc1ccc(-c2nc3n(c(=O)c2C#N)CCS3)c(OC)c1`: -0.93% (inactive).
In the case of `COc1ccc(C2N=C(N)N=C(N)N2c2ccccc2)cc1OC` (stereo not given), the growth rescue was 0.038% (inactive).
On to `CC1(C)C=Cc2c(ccc3c2OC[C@@H](c2ccc(O)cc2O)C3)O1`, for which the growth rescue was 232% (active).
Take `O=c1oc2ccccc2cc1-c1cn(-c2ccccc2)c(=S)[nH]1`: the growth rescue is 2.32% (inactive).
Consider `O=C(O)CN1c2cccc3cccc(c23)S1(=O)=O`, for which the growth rescue was 0.021% (inactive).
For the compound `CC/C(=C\c1ccc(Cl)cc1)c1ccncc1`, the growth rescue was 0.0255% (inactive).
With `COc1ccc(C2OC(=O)CC2C(=O)NC(C)C)cc1` (stereo not given), the growth rescue was -0.42% (inactive).
With `O=C(Nc1ccccc1C(=O)O)c1cc(S(=O)(=O)N2CCCCC2)cs1` the figure was 0.561% (inactive).
Regarding `COc1ccc(OCC(O)CNC(=O)Nc2ccc(Cl)cc2)cc1` (stereo not given), the growth rescue is -1.02% (inactive).
As to `CCC(O)CNc1nc(-n2nc(C)cc2C)nc2sc3c(c12)CC(C)(C)OC3` (stereo not given), the growth rescue is 0.423% (inactive).
The same measure for `CCOc1cccc(NC(=O)Cn2nc(-c3ccc4c(c3)OCCO4)ccc2=O)c1`: 1.19% (inactive); for `CCOC(=O)c1cnc(-n2nc(C)cc2C)nc1NNc1cc(C)nc(-c2ccccc2)n1`: 0.854% (inactive).
With `Cc1ccsc1-c1nc(CSCC(=O)NCCN2CCCC2)c(C)o1`, the growth rescue is 35.6% (active).
For `NC(=O)NC(=O)CSc1nc2cc([N+](=O)[O-])ccc2n1-c1cccc(C(F)(F)F)c1`, the growth rescue was 0.555% (inactive).
For the compound `CC(=O)NNc1cc(=O)c2c(=O)n(C)c(=O)n(C)c2[nH]1`, the growth rescue was -1.81% (inactive).
On to `COc1ccc(C(=O)C2CCCN(C(=O)c3cc4nc(C)cc(C)n4n3)C2)cc1F` (stereo not given), for which the growth rescue is -1.21% (inactive).
In the case of `O=C(NCCc1ccccc1)Oc1ccc(Cl)cc1`, the growth rescue is -0.082% (inactive).
With `CSCCC(NC(=O)c1ccccc1)C(=O)N1CCN(Cc2ccc(Cl)cc2)CC1` (stereo not given) the figure was 0.474% (inactive); with `COc1ccc2[nH]c3c(C)c4cc[n+](C)cc4c(C)c3c2c1`, 122% (active); with `COc1ccc(C(=O)Nc2cc(C)c(NC(=O)c3ccccc3OC)cn2)cc1`, 1.75% (inactive).
`O=C(O)c1ccc(N/N=C/c2cn(-c3ccccc3)nc2-c2cccs2)cc1`: the growth rescue was 0.668% (inactive).
For the compound `Cn1ncc(Br)c1C(=O)NC1CCCC1`, the growth rescue was -0.467% (inactive).
With `COc1ccc(NCCc2ccccn2)cc1` the figure was -0.895% (inactive).
As for `CC1(C)CC(=O)c2c(n(S(=O)(=O)c3ccccc3)c3ccc(NS(=O)(=O)c4ccccc4)cc23)C1`, the growth rescue is -0.451% (inactive).
Consider `FC(F)(F)c1ccnc(Oc2ccc(C3=NCCS3)cc2)c1`, for which the growth rescue was 4.54% (inactive).
In the case of `Cc1ccoc1C(=O)Nc1cccc(Oc2ccccc2)c1`, the growth rescue was 372% (active).
As for `Cc1cccc(-c2nc(Nc3ccc(O)cc3)c3ccccc3n2)c1`, the growth rescue is 101% (active).
Take `O=c1ccc2cc(S(=O)(=O)NCCCc3ccccc3)ccc2[nH]1`: the growth rescue is 30.5% (active).
As for `Cc1ccc(S(=O)(=O)N2CCOCC2)cc1C(=O)Nc1ccccc1N1CCCC1`, the growth rescue was 0.57% (inactive).
Regarding `O=C(CCC(=O)N1CCCC1)Nc1ccc([N+](=O)[O-])cc1`, the growth rescue was -0.401% (inactive).
With `CCCCCN1CC(O)=C(c2ccccc2)C1=N`, the growth rescue was 1.8% (inactive).
As for `COc1ccc(C(=O)NC(=S)NNC(=O)c2c(-c3ccccc3)noc2C)cc1`, the growth rescue was 42.1% (active).
With `COc1ccc(N(C)S(=O)(=O)c2ccc3c(c2)CC(C)N3C(=O)C2CC2)c(OC)c1` (stereo not given), the growth rescue was 2.19% (inactive).

Values taken from PubChem BioAssay AID504582 (Broad Institute, 2011).
